Laboratory results as given in PubChem BioAssay (EPA / NIEHS).
Inconclusive results are not listed. Calls of active or inactive are those of the source. How the source made its calls, unless noted: active means hit-call score of the fitted dose curve at least 0.9, where 1 is the maximum; inactive means score below 0.9.

Experiments:
[1] = CCTE_Mundy_HCI_Cortical_NOG_NeuriteLength: CCTE's Neurite Outgrowth Assay in rat cortical cells for Neurite Length, Mundy Lab (AID 2284213)
Outline: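 Neurite length was read by high-content imaging of βIII-tubulin-labelled neurites in rat primary cortical cultures. Activity was fitted relative to DMSO.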

[2] = CCTE_Mundy_HCI_Cortical_Synap_Neur_Matur_NeuriteLength: CCTE's Synaptogenesis and Neurite Maturation Assay in rat cortical cells for Neurite Length, Mundy Lab (AID 2284214)
Outline: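 Rat primary cortical cultures, AraC added DIV 5, dosed DIV 7 through DIV 12 […]. Fixed, MAP2/synaptophysin immunostained with Hoechst; neurite length by high-content imaging, fitted in positive direction versus DMSO.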

[3] = CCTE_Mundy_HCI_Cortical_Synap_Neur_Matur_NeuriteSpotCountPerNeuron: CCTE's Synaptogenesis and Neurite Maturation Assay in rat cortical cells for Neurite Spot Count per Neuron Count, Mundy Lab (AID 2284215)
Outline: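 Rat primary cortical cells received AraC at DIV 5, then chemicals with a media change at DIV 7, and were fixed at DIV 12. Synaptophysin puncta on MAP2-stained neurites per neuron were counted by high-content imaging, fitted relative to DMSO.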

[4] = CCTE_Mundy_HCI_Cortical_Synap_Neur_Matur_SynapseCount: CCTE's Synaptogenesis and Neurite Maturation Assay in rat cortical cells for Synapse Count, Mundy Lab (AID 2284218)
Outline: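 Rat primary cortical cultures, AraC at DIV 5, chemical dosing DIV 7 to DIV 12 (288.33 h). Fixed cells stained for MAP2, synaptophysin and Hoechst; synapses per neuron counted by high-content imaging, loss of signal versus DMSO.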

[5] = CCTE_Mundy_HCI_Cortical_Synap_Neur_Matur_NeuriteCount: CCTE's Synaptogenesis and Neurite Maturation Assay in rat cortical cells for Neurite Count, Mundy Lab (AID 2284222);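 further: exposure from day 7 to day 12 in vitro with readout at day 12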
Outline: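 Rat primary cortical cells; AraC added at DIV 5, chemicals dosed with media change at DIV 7 through DIV 12. MAP2/synaptophysin/Hoechst immunostaining, high-content imaging of neurite number; fitted relative to DMSO.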

[6] = CCTE_Mundy_HCI_Cortical_Synap_Neur_Matur_CellBodySpotCount: CCTE's Synaptogenesis and Neurite Maturation Assay in rat cortical cells for Cell Body Spot Count, Mundy Lab (AID 2284223)
Outline: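 Rat primary cortical cultures received AraC at DIV 5 to arrest glia, were dosed with chemical at DIV 7 with media change, and were fixed at DIV 12 (288.33 h). Synaptophysin puncta on MAP2-positive cell bodies per neuron were counted by high-content imaging versus DMSO.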

[7] = CCTE_Mundy_HCI_hNP1_Pro_ResponderAvgInten: CCTE's Proliferation Assay in human neuroprogenitor cells, Mundy Lab (AID 2284224; active means hit-call score of the fitted dose curve at least 0.9, where 1 is the maximum;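 further: human neural progenitor cells hNP1 derived from WA09 embryonic stem cells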)
Outline: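 Proliferation read as average intensity of BrdU-positive cells, imaged at 26.25 h post-dosing: chemical exposure started after 40–44 h culture, BrdU during final 4 h, paraformaldehyde fixation. Positive-direction fit relative to DMSO.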

[8] = CCTE_Mundy_HCI_Cortical_NOG_NeuronCount: CCTE's Neurite Outgrowth Assay in rat cortical cells for Neuron Count, Mundy Lab (AID 2284236; active means hit-call score of the fitted dose curve at least 0.9, where 1 is the maximum;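 further: neurons counted by imaging betaIII-tubulin and Hoechst stained cortical cells; cells exposed to compound for about 48 hours before fixation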)
Outline: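 Read-out: neuron number by high-content imaging of betaIII-tubulin (Alexa Fluor-488) and Hoechst-labelled rat primary cortical cells.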

[9] = CCTE_Mundy_HCI_Cortical_NOG_BPCount: CCTE's Neurite Outgrowth Assay in rat cortical cells for Branch Point Count, Mundy Lab (AID 2284237)
Outline: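 Measured 50.33 h after dosing, this morphology endpoint uses rat primary cortical cultures labelled for betaIII-tubulin. Branch points are quantified by high-content imaging, with DMSO as negative control and baseline.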

[10] = CCTE_Mundy_HCI_hNP1_Casp3_7: CCTE's Caspase-Glo 3/7 Assay in human neuroprogenitor cells for Apoptosis, Mundy Lab (AID 2284240)
Outline: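 Luminescent caspase-3/7 readout, 26.5 h post-dose, in human neural progenitor cells from WA09 embryonic stem cells. Cells grew 40–44 h at 37 °C, 5% CO2 before chemical addition. Activity analysed as signal increase over DMSO baseline.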

[11] = CCTE_Mundy_HCI_hNP1_CellTiter: CCTE's Cell Titer-Glo 2 Assay in human neuroprogenitor cells for Viability, Mundy Lab (AID 2284241; active means hit-call score of the fitted dose curve at least 0.9, where 1 is the maximum)
Outline: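 Viability read as luminescent ATP content (CellTiter-Glo, 30 min room temperature) twenty-four hours after dosing, relative to DMSO. Cells: WA09-derived hNP1 neuroprogenitors on poly-L-ornithine/laminin, plated 40 to 44 hours before chemical.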

[12] = CCTE_Mundy_HCI_Cortical_Synap_Neur_Matur_NeuronCount: CCTE's Synaptogenesis and Neurite Maturation Assay in rat cortical cells for Neuron Count, Mundy Lab (AID 2284242; active means hit-call score of the fitted dose curve at least 0.9, where 1 is the maximum)
Outline: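 Rat primary cortical cells, AraC added at DIV 5, dosed with media change from DIV 7 to DIV 12. Fixed, Hoechst-stained and immunolabelled for MAP2 and synaptophysin; neuron number counted by high-content imaging, loss fitted versus DMSO.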

[13] = IUF_NPC2c_oligodendrocyte_migration_120hr: Leibniz Research Institute for Environmental Medicine (IUF) 120-hour Neural Progenitor Cell Migration Assay for Oligodendrocyte Migration (NPC2c) (AID 2284297);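 further: O4-positive oligodendrocyte migration distance divided by radial glia migration distance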
Outline: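 Human fetal cortex-derived neural progenitor spheres (0.3 mm) were plated on poly-D-lysine/laminin in N2 differentiation medium and exposed to 7 concentrations for 120 h, with half-medium renewal at day 3. Oligodendrocyte migration distance was normalized to radial glia migration, relative to DMSO.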

[14] = IUF_NPC2a_radial_glia_migration_120hr: Leibniz Research Institute for Environmental Medicine (IUF) 120-hour Neural Progenitor Cell Migration Assay for Radial Glia Migration (NPC2a) (AID 2284298)
Outline: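 Single 0.3 mm primary human fetal-cortex (GW 16-19) NPC spheres were plated on poly-D-lysine/laminin in N2 differentiation medium and exposed from day 0 for 120 h, half-medium refreshed day 3. Migration distance came from Hoechst nuclei-density imaging, relative to DMSO.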

[15] = IUF_NPC2a_radial_glia_migration_72hr: Leibniz Research Institute for Environmental Medicine (IUF) 72-hour Neural Progenitor Cell Migration Assay for Radial Glia Migration (NPC2a) (AID 2284299)
Outline: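 Human fetal neural progenitor spheres (0.3 mm) plated on poly-D-lysine/laminin in N2 differentiation medium and exposed from day 0 at 7 concentrations; radial glia migration distance from sphere edge measured at 72 h on brightfield images, mean of four directions, vs DMSO.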

[16] = IUF_NPC2b_neuronal_migration_120hr: Leibniz Research Institute for Environmental Medicine (IUF) 120-hour Neural Progenitor Cell Migration Assay for Neuron Migration (NPC2b) (AID 2284300)
Outline: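 Primary human fetal cortex neural progenitor spheres (0.3 mm) plated on poly-D-lysine/laminin in N2 differentiation medium, exposed 120 h with half-medium refresh at day 3. TUBB3-stained neuron distance from sphere core, normalized to radial glia migration, versus DMSO.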

[17] = IUF_NPC3_neuronal_differentiation_120hr: Leibniz Research Institute for Environmental Medicine (IUF) 120-hour Neuronal Differentiation Assay (NPC3) (AID 2284301)
Outline: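 Human fetal (GW 16-19) neural progenitor spheres (0.3 mm) plated on poly-D-lysine/laminin in N2 differentiation medium, exposed 120 h at 37C with half-medium renewal day 3; 7 concentrations. TUBB3+ cells as % of Hoechst nuclei, CNN-identified; DMSO baseline.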

[18] = IUF_NPC4_neurite_length_120hr: Leibniz Research Institute for Environmental Medicine (IUF) 120-hour Neuronal Morphology Assay for Neurite Length (NPC4) (AID 2284302)
Outline: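 Human fetal neural progenitor spheres (0.3 mm) plated on poly-D-lysine/laminin in N2 differentiation medium, exposed from day 0 for 120 h with half-medium refresh at day 3, 37C. Mean neurite length (um) of TUBB3-positive neurons from skeletonized immunostaining images; DMSO ≤0.1%.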

[19] = IUF_NPC5_oligodendrocyte_differentiation_120hr: Leibniz Research Institute for Environmental Medicine (IUF) 120-hour Oligodendrocyte Differentiation Assay (NPC5) (AID 2284304; active means hit-call score of the fitted dose curve at least 0.9, where 1 is the maximum;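 further: primary human fetal neural progenitor spheres plated to migrate and differentiate; share of O4-positive cells among Hoechst nuclei found by CNN image analysis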)
Outline: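 Primary human fetal (GW 16-19) neural progenitor spheres (0.3 mm) plated on poly-D-lysine/laminin in N2 differentiation medium, exposed from day 0 for 120 h with half-medium refresh at day 3; O4-positive cells as percent of Hoechst nuclei, CNN-identified, versus DMSO.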

[20] = IUF_NPC4_neurite_area_120hr: Leibniz Research Institute for Environmental Medicine (IUF) 120-hour Neuronal Morphology Assay for Neurite Area (NPC4) (AID 2284305; active means hit-call score of the fitted dose curve at least 0.9, where 1 is the maximum)
Outline: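 Human fetal neural progenitor spheres (0.3 mm) plated on poly-D-lysine/laminin in N2 differentiation medium, exposed 120 h (7 concentrations, DMSO ≤0.1%, half-medium refresh day 3). Fixed, TUBB3 immunostained; mean neurite area per neuron by Omnisphero skeletonization.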

[21] = IUF_NPC2-5_cytotoxicity_72hr: Cytotoxicity Assessment at 72 hours in the Leibniz Research Institute for Environmental Medicine (IUF) Neural Progenitor Cell Migration and Differentiation Assay for Cytotoxicity (NPC2-5) (AID 2284306; active means hit-call score of the fitted dose curve at least 0.9, where 1 is the maximum;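 further: LDH release into supernatant measured by resorufin fluorescence marking membrane damage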)
Outline: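 Human fetal primary neural progenitor spheres (0.3 mm) plated on poly-D-lysine/laminin in N2 differentiation medium, exposed from day 0 at 37C. LDH-dependent resazurin-to-resorufin fluorescence in supernatant at 72 h; 7 concentrations, DMSO at most 0.1%.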

[22] = IUF_NPC2-5_cytotoxicity_120hr: Cytotoxicity Assessment at 120 hours in the Leibniz Research Institute for Environmental Medicine (IUF) Neural Progenitor Cell Migration and Differentiation Assay (NPC2-5) (AID 2284307; active means hit-call score of the fitted dose curve at least 0.9, where 1 is the maximum)
Outline: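 Human fetal neural progenitor spheres (0.3 mm, GW 16-19 cortex) were plated on poly-D-lysine/laminin in N2 differentiation medium and exposed for 120 h, with half-medium refresh at day 3. LDH release into supernatant was read by resorufin fluorescence.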

[23] = IUF_NPC2-5_cell_number_120hr: Cell Number Assessment at 120 hours in the Leibniz Research Institute for Environmental Medicine (IUF) Neural Progenitor Cell Migration and Differentiation Assay (NPC2-5) (AID 2284308);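 further: count of Hoechst-stained nuclei in migration zone around plated human neural progenitor spheres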
Outline: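 Primary human fetal neural progenitor spheres (GW 16-19, 0.3 mm) plated on poly-D-lysine/laminin in N2 differentiation medium, exposed from day 0 for 120 h with half-medium refresh at day 3; Hoechst-positive nuclei counted in migration area versus DMSO control.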

[24] = IUF_NPC1_cytotoxicity_72hr: Cytotoxicity Assessment at 72 hours in the Leibniz Research Institute for Environmental Medicine (IUF) Neural Progenitor Cell Proliferation Assay (NPC1) (AID 2284332; active means hit-call score of the fitted dose curve at least 0.9, where 1 is the maximum;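 further: rising LDH signal means more cytotoxicity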)
Outline: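 Human fetal neural progenitor spheres (0.3 mm) in EGF/FGF proliferation medium, 37C, exposed 72 h without renewal. LDH release in supernatant read by resorufin fluorescence; gain of signal scored relative to dynamic range.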

[25] = CCTE_Mundy_HCI_iCellGluta_NOG_NeuronCount: CCTE's Neurite Outgrowth Assay in iCellGluta cells for Neuron Count, Mundy Lab (AID 2284340; active means hit-call score of the fitted dose curve at least 0.9, where 1 is the maximum;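 further: cells fixed about 48 h after compound addition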)
Outline: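 Neuron count read by automated high-content imaging of Hoechst 33342 and betaIII-tubulin/Alexa Fluor-488 labelling in human iPSC glutamatergic neurons. Activity fitted relative to DMSO.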

[26] = CCTE_Mundy_HCI_iCellGluta_NOG_NeuriteCount: CCTE's Neurite Outgrowth Assay in iCellGluta cells for Neurite Count, Mundy Lab (AID 2284342; active means hit-call score of the fitted dose curve at least 0.9, where 1 is the maximum;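 further: chemical exposure about 48 hours starting 2 hours after plating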)

Measured: outcome

CCCCCC=C(C)C(CC)CCO (stereo unspecified)
inactive: all assays above
